Assay outcomes: PubChem, several laboratories
NadD inh – NadD (S. aureus) enzyme inhibition; AID 602399; 0.78% of 360,000 active; inhibition, % at 20 µM; purified NadD enzyme, colorimetric absorbance read-out; in the data active = inhibition above about 26%
GRK2 aptamer HTS – inhibitors of human GRK2 displacing RNA aptamer. bead flow cytometry, FAM-aptamer displacement from GRK2. AID 488847. P25098. inhibition of aptamer binding, % at 10 µM. 0.59% of 330,000 active;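 active = inhibition of aptamer binding above 40%, roughly 3 SD of noise, on plates passing a quality check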;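 note: median bead fluorescence of bound FAM aptamer so fluorescent compounds give negative values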
B2AR ag – activates human beta-2 adrenergic receptor causing internalization. P07550. Am2.2-beta2AR cells, FAP receptor internalization, flow cytometry. response, % (concentration not given with the values). 0.43% of 340,000 active. AID 504454;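 active = response above a set limit, near 3 SD of response in nonfluorescent compounds, cut at about 42% in these data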
Granule exo inh – blocks lytic granule exocytosis. TALL-104 LAMP-1 surface exposure, flow cytometry; cells stimulated with thapsigargin and PMA. inhibition, % at 10 µM. 0.66% of 360,000 active;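 active = inhibition above about 55%, limit read from the data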
PP1 counter – counter-screen for PP5 inhibitors: inhibitors of human PP1-alpha | P62136 | purified PP1alpha, OMFP fluorescence | AID 2235 | inhibition, % at 6.7 µM | 0.9% of 320,000 active;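 active = inhibition above the mean inhibition of all tested compounds plus 3 SD, computed separately for each screening campaign, cut at about 15% in these data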
Target sequence (P62136 whole entry, looked up): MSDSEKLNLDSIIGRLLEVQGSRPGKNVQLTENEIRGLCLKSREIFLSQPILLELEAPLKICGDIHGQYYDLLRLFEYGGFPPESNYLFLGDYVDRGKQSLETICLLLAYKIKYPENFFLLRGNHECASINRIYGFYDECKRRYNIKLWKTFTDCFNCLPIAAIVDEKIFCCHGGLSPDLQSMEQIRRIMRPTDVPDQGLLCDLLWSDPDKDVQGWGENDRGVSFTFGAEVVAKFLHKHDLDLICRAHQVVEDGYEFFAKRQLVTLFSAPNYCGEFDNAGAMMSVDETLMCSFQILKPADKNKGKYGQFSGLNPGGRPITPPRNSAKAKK
Starred values were filed as active, the others as inactive. Rows were chosen to be rich in hits. Some 2.9% of all compounds tested hit in one or more screens of this group.

For COc1ccc(N2C(=O)/C(=C/c3ccc(C)o3)C(=O)NC2=S)cc1 the results were NadD inh 24, B2AR ag 44* and Granule exo inh 18.
`C=Cc1cc(OC)c2c(c1)c(=O)oc1c2cc(OC)c2c(O)ccc(C3OC(C)C(O)C(C)(O)C3O)c21` (centres undefined) gave NadD inh 22, B2AR ag 17 and Granule exo inh 13.
Screening COc1ccc(/C=C2/C(=O)NC(=O)N(Cc3ccco3)C2=O)cc1 returned GRK2 aptamer HTS 82* and PP1 counter 8.
For CCOC(=O)c1c(-n2c(C)cc(/C=C3\C(=O)NC(=O)N(C)C3=O)c2C)sc2c1CCCC2 the results were NadD inh 13, GRK2 aptamer HTS 6, B2AR ag 3, Granule exo inh 57* and PP1 counter 5.
For CC1=CC(C)CC(C)OC(=O)CC(c2ccc(O)cc2)NC(=O)C(Cc2c(Br)[nH]c3ccccc23)N(C)C(=O)C(C)NC(=O)C(C)C1 (centres undefined) the results were NadD inh 10, B2AR ag 50* and Granule exo inh 24.
Screening CCN(CC)c1ccc(C=C2C(=O)NC(=S)NC2=O)cc1 returned NadD inh 8, GRK2 aptamer HTS 0, B2AR ag 51*, Granule exo inh -4 and PP1 counter 0.
N#Cc1ccccc1Cn1cc(C(=O)c2ccccc2F)c2ccccc21 was read as NadD inh -5, GRK2 aptamer HTS 0, B2AR ag 10, Granule exo inh -2 and PP1 counter 0.
Screening CC(=O)OC(C)(C)/C=C/C(=O)[C@](C)(O)C1[C@H](O)C[C@@]2(C)C3CC=C4C(C[C@H](O)C(=O)C4(C)C)[C@]3(C)C(=O)C[C@]12C (some centres undefined) returned NadD inh 2, GRK2 aptamer HTS 0, B2AR ag 66* and Granule exo inh 4.
CSc1ccc(NC(=O)C2(C)CCN2C(=O)C2(c3ccccc3)CC2)cc1 (centres undefined) was read as NadD inh -11 and Granule exo inh -4.
Oc1c(Cl)cccc1Cc1cc(Cl)cc(Cl)c1O was read as NadD inh -3, B2AR ag 6 and Granule exo inh 3.
`COC(=O)C1=C(c2ccc(-c3ccccc3)c(F)c2)C[C@@H]2CC[C@H]1N2C(=O)N1CCc2cc(OC)c(OC)cc2C1` gave NadD inh 4, GRK2 aptamer HTS 0, B2AR ag 7, Granule exo inh 4 and PP1 counter -1.
For O=C1NC(=O)N(Cc2ccccc2)C(=O)/C1=C\C=C\c1ccco1 the results were NadD inh 2, GRK2 aptamer HTS 17, B2AR ag 67*, Granule exo inh 14 and PP1 counter 5.
Screening CO[C@H]1C=CCCC=CC(=O)O[C@H]([C@H](C)C(=O)CCCC2CC(=O)NC(=O)C2)C(C)=C[C@@H](C)[C@@H]1O returned NadD inh 8 and Granule exo inh -2.
Screening Cc1cc(NC(=O)CCl)no1 returned NadD inh -7, GRK2 aptamer HTS 2, B2AR ag -2, Granule exo inh 7 and PP1 counter -1.
Screening O=C1NC(=O)C(=Cc2cn(CCOc3ccc4c(c3)OCO4)c3ccccc23)C(=O)N1 returned NadD inh 43*, GRK2 aptamer HTS 0, B2AR ag 42, Granule exo inh 1 and PP1 counter 1.
For CCN1/C(=C/C=C/C2=[N+](CC)c3ccccc3C2(C)C)C(C)(C)c2ccccc21 the results were NadD inh 1 and Granule exo inh 69*.
O=C1NCN(c2ccccc2)C12CCN(C(c1ccnc3ccccc13)c1nnnn1C1CCCC1)CC2 (centres undefined) was read as NadD inh 11 and Granule exo inh 1.
Screening N#CC1=C(N)Oc2c(c(=O)oc3ccccc23)C1c1cccnc1 (centres undefined) returned NadD inh 1, GRK2 aptamer HTS 1, B2AR ag -6, Granule exo inh -4 and PP1 counter -2.
O=C(c1cc2cc(F)ccc2[nH]1)N1CCC2(CC1)OCCO2 was read as NadD inh 2, GRK2 aptamer HTS 2, B2AR ag -2, Granule exo inh -2 and PP1 counter 17*.
`O=C(NCC1=C(c2cccc3ccccc23)C[C@@H]2CC[C@H]1N2Cc1ccco1)c1ccc([N+](=O)[O-])cc1` gave NadD inh 11 and Granule exo inh -3.
`O=C1NC(=O)N(c2ccccc2)C(=O)/C1=C/C=C/c1ccco1` gave NadD inh 4, GRK2 aptamer HTS 6, B2AR ag 59*, Granule exo inh 19 and PP1 counter -2.
